# Source: PubChem (National Center for Advancing Translational Sciences (NCATS))
# PLK1 PBD inh = inhibitors of human PLK1 polo-box domain binding. Potency, µM, for inactives: max response, negative = inhibition, hits mostly inhibitors. Plk1 PBD binding of FITC phosphopeptide, fluorescence polarization. actives 2.8% (n = 360,000). P53350; further: series mostly up to about 57 µM; on the % scale 0 is the no-effect control and ±100 the full control effect; nearly all actives have a fitted effect of over 65% in size
# G9a inh = blocks human histone lysine methyltransferase G9a | G9a H3K9 monomethylation, AlphaScreen, 2 h | Potency, µM (titrated, usually from 102 µM), inactives show top-dose activity, negative = inhibition, hits mostly inhibitors | actives 8.8% (n = 350,000) | AID 504332; further: on the % scale 0 is the no-effect control and ±100 the full control effect; nearly all actives have a fitted effect of over 75% in size
#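 Step 1: enzyme (final 20 nM) with compound, 15 min RT. Step 2: substrate peptide 500 nM and SAM 20 uM, 2 h RT. Step 3: anti-H3K9me1 antibody and AlphaScreen beads, 10 min, then plate read.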
# HP1b binding inh = blocks HP1-beta chromodomain binding to methylated histone tails; P83916; AlphaScreen HP1-beta / biotin-H3K9me3 peptide binding; Potency, µM (series often up to 114 µM), for inactives: at the top dose activity change, negative = inhibition, usual class: inhibitors; actives 0.56% (n = 390,000); further: nearly all actives have a fitted effect of over 70% in size
#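 Compound inhibition of the preformed complex between 50 nM HP1-beta and 50 nM biotinylated H3K9me3 peptide was read by AlphaScreen. Buffer was PBS pH 7.4 with 0.01% Tween-20. Incubations ran 30 min at room temperature, with 10 ug/mL donor/acceptor beads.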
# BAZ2B inh = blocks human BAZ2B | AlphaScreen BAZ2B-H3K14Ac peptide displacement | Potency, µM (doses to about 114 µM), for inactives: at the highest dose activity change, negative = inhibition, hits mostly inhibitors | actives 4.4% (n = 360,000) | AID 504333; further: on the % scale 0 is the no-effect control and ±100 the full control effect; nearly all actives have a fitted effect of over 60% in size
#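 BAZ2B (50 nM) with biotin-H3(5-23)K14Ac peptide (50 nM) in PBS pH 7.4, 0.01% Tween-20, preformed 30 min, then compound 30 min at room temperature; top concentration 110uM. AlphaScreen streptavidin donor/nickel chelate acceptor beads (10 ug/mL final), 20 min dark, signal read.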
# JMJD2A Tudor = inhibitors of human JMJD2A Tudor domain; AlphaScreen JMJD2A-Tudor / H3K4me3 peptide binding; Potency, µM (top dose mostly 114 µM), for inactives: at the highest dose activity change, negative = inhibition, most hits filed as inhibitors; actives 4.4% (n = 390,000); further: on the % scale 0 is the no-effect control and ±100 the full control effect; nearly all actives have a fitted effect of over 50% in size
# Sfp inh = blocks B. subtilis Sfp PPTase activity; Q9F4F7; Biochemical Sfp PPTase activity, qHTS; Potency, µM, inactives show largest response in the series, negative = inhibition, hits mostly inhibitors; actives 3.5% (n = 310,000); AID 1490;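 further: the enzyme is Sfp with the accession as filed and its product quenches rhodamine fluorescence; 0% = enzyme reaction without inhibitor and -100% = no enzyme wells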
#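 Compounds were incubated with enzyme (final 15 nM) for 15 min at room temperature before substrate addition started the reaction. Fluorescence at 525 nm excitation, 598 nm emission was recorded immediately and after 30 minutes.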
# An asterisk follows results filed as active; ? = inconclusive; . = no result shown; [ ] = another dose, or the depositor's remark. Hits are enriched below; roughly 12% of the tested compounds scored in any of these assays. The call rests on the fitted dose curve; in most records, active means well fitted curve in the direction sought with a large enough effect; inconclusive means small, poorly fitted or top-dose-only effect, or another doubt; inactive means no such curve, though single readings can be large; an effect the other way counts as inactive or inconclusive. Potency means the concentration at half of the fitted maximal effect.
SMILES,PLK1 PBD inh,G9a inh,HP1b binding inh,BAZ2B inh,JMJD2A Tudor,Sfp inh
O=C(COC(=O)c1ccc[nH]c1=O)NC1CC1,-8.4%,.,16.1%,.,-11.6%,.
CCC(Sc1nnc(C)n2c1cc1sccc12)C(=O)Nc1ccccc1F (stereo not given),.,-26.1%[59 µM],42.5%,-9.8%,0.4%,.
Cc1cc(N2C(=O)C(O)=C(C(=O)c3cc4ccccc4o3)C2c2cccc(Cl)c2)no1 (stereo not given),?,39.8µM*,-10.8%[57 µM],-25.1%,?,0.4%
COc1ccccc1NS(=O)(=O)c1cc(NC(=O)C2CCCC2)ccc1N1CCOCC1,15µM*,8.91µM*,?,-27.5%,?,20µM*
CC(NC(=O)COC(=O)CN1C(=O)C2CCCCC2C1=O)c1ccccc1 (stereo not given),4.7%,.,28.1%,.,10.4%,.
CC(C)COc1cccc(C(=O)N(C)CC(=O)Nc2cccc3ccccc23)c1,5.1%,.,27.5%,.,-12.3%,.
CCO/C(C)=N/n1c2nc3ccccc3nc2c2c(=O)n(Cc3ccccc3Cl)c(C)nc21,-23.1%,36.7%,-14.3%,12.9%,-19.1%[11.4 µM],-5.2%
N#Cc1ccc(NC(=O)CSc2cn[nH]n2)cc1,0.0%,?,50.3%,-13.6%,4.1%,10.3%
COc1ccccc1OCC(=O)N/N=C/c1cccc2cccnc12,3.8%,.,29.2%,35.5µM*,56.2µM*,4.8%
COc1ccc(-c2noc(CSc3nc4ccccc4[nH]3)n2)cc1OC,.,2.2%[59 µM],40.8%,-22.3%,-18.7%,.
NC(=O)CSc1nccn1Cc1ccccc1,-5.8%,-25.0%,18.1%,-1.6%,2.2%,7.2%
CCOc1ccc(CNC(=O)C2CCN(c3nnc(C)c4c(C)n(-c5ccc(C)cc5)nc34)CC2)cc1,-8.7%,22.4µM*,26.2%,56.2µM*,?,?
COc1ccc(C(=O)Nc2ccccc2C(=O)N2CCCCCC2)cc1OC,-7.8%,10.6%,13.7%,1.5%,-9.7%,7.4%
CCN1CCCC1CNC(=S)Nc1ccc(C(C)=O)cc1 (stereo not given),?,39.8µM*,15.7%,-26.9%,-30.4%,4.3%
Cn1c(-c2cnn(-c3ccccc3)c2N)n[nH]c1=S,-3.0%,28.2µM*,39.1%,-10.4%,?,?
COc1ccc(Cl)cc1NC(=O)C(C)n1c(=O)cc(C(F)(F)F)c2c(C)nn(C)c21 (stereo not given),.,33.3%[59 µM],-1.4%,0.3%,-8.3%,.
COc1ccc(-n2cc(CNCc3cnc4ccccn34)c(-c3cccc(F)c3)n2)cc1,-4.0%,.,-24.5%,44.7µM*,-22.6%[11.4 µM],?
COc1ccc(Cl)cc1-c1n[nH]c(=S)n1C,-12.4%,7.94µM*,21.6%,23.6%,6.31µM*,-2.4%
Cc1cccc(C)c1Nc1c(-c2ccc(O)cc2)nc2sccn12,.,3.98µM*,15.8µM*,39.8µM*,44.7µM*,.
COc1ccc2cc(C)c3nnc(SCC(=O)Nc4cc(OC)c(OC)cc4C(=O)O)n3c2c1,?,39.8µM*,15.8%,-22.2%,-24.5%,-13.5%
Cc1ccc(-c2csc(NC(=O)C3CC=CCC3C(=O)O)c2C(=O)OC(C)C)cc1 (stereo not given),?,11.8%[12.7 µM],5.1%,-32.3%,-30.7%,-4.5%
COc1cc(SC)ccc1C(=O)N(CC(=O)Nc1ccccc1Br)Cc1ccco1,-8.0%,39.8µM*,3.4%,-34.8%,-26.9%,.
CCC(=O)c1c[nH]c(C(=O)NCc2cccs2)c1,0.6%,20.6%[12.7 µM],27.8%,-10.9%,4.9%,24.0%
COc1ccc(CCn2c(=O)c3cccnc3n(CC(=O)Nc3c(C)cccc3C)c2=O)cc1OC,.,1.2%[59 µM],30.3%,0.8%,-5.5%,.
CN(C)c1ccc(-c2cncnc2Nc2ccc(F)cc2)cc1,.,-9.8%[0.501 µM],.,.,.,?
COc1ccccc1-c1cncc(NC(C)=O)n1,-9.5%,.,.,.,.,.
Cc1ccc(S(=O)(=O)N2[C@@H](c3cccc(Cl)c3)C(C(=O)O)=CC[C@H]2c2ccc(Cl)cc2)cc1,26.7µM*,10.7%[2.33 µM],26.3%,8.9%,-23.9%,.
O=C(NCc1n[nH]c(=S)n1-c1ccc([N+](=O)[O-])cc1)c1ccc(S(=O)(=O)N2CCOCC2)cc1,-10.4%,7.08µM*,21.6%,-7.4%,56.2µM*,-1.1%
CC(Oc1ccccc1F)c1nnc(SCC(=O)N(c2ccccc2)C2CCS(=O)(=O)C2)o1 (stereo not given),-2.5%,.,39.8%,.,-8.4%,.
Cn1cc(/C=C2\SC(=O)NC2=S)c2ccccc21,-27.6%,.,?,31.6µM*,?,31.6µM*
